FMDV inh – blocks foot and mouth disease virus | Potency, µM (series often up to 57.9 µM), inactives show top-dose activity change, negative = inhibition, most hits filed as inhibitors | AID 1159524 | 410,000 compounds, 1.2% hits | FMDV antiviral cell-based qHTS; calls by dose curve; tested in HEK293T cells; further: read-out not given here; potency means the concentration at half of the fitted maximal effect; nearly all actives have a fitted effect of over 45% in size
Marburg entry inh – blocks Marburg virus binding to or entry into cells; Marburg virus pseudotyped entry inhibition, cell reporter; Potency, µM (highest dose often 37.8 µM), for inactives: at the top dose activity change, negative = inhibition, usual class: inhibitors; 300,000 compounds, 1.8% hits; AID 540276; calls by dose curve; tested in HEK293 cells; further: potency means the concentration at half of the fitted maximal effect
Lassa entry inh – inhibitors of Lassa virus binding or cell entry; 300,000 compounds, 1.2% hits; Potency, µM (highest dose often 37.9 µM), for the others: at the highest dose activity change, negative = inhibition, hits mostly inhibitors; AID 540256; Lassa virus pseudotype entry inhibition, cell reporter; calls by dose curve; tested in HEK293 cells; further: potency means the concentration at half of the fitted maximal effect; nearly all actives have a fitted effect of over 50% in size
VACV Venus inh – inhibitors of vaccinia virus (Venus reporter); 330,000 compounds, 0.46% hits; Vaccinia virus Venus reporter expression, fluorescence; Potency, µM (highest dose often 36.5 µM), inactives show at the top dose activity change, negative = inhibition, hits mostly inhibitors; calls by dose curve; tested in A549 cells; further: potency means the concentration at half of the fitted maximal effect; nearly all actives have a fitted effect of over 30% in size
Vaccinia mCherry – vaccinia inhibition (mCherry reporter); 310,000 compounds, 0.63% hits; Vaccinia virus mCherry reporter infection, fluorescence; AID 720579; Potency, µM (top dose mostly 36.5 µM), without a hit: at the highest dose activity change, negative = inhibition, actives largely listed as inhibitors; calls by dose curve; tested in A549 cells; further: potency means the concentration at half of the fitted maximal effect; nearly all actives have a fitted effect of over 35% in size
HCMV antiviral – human cytomegalovirus inhibition. HFF cells, HCMV-luciferase reporter, 72 h; stronger effect = lower value. activity change, negative = inhibition, % at 57.5 µM. 410,000 compounds, 4.5% hits. AID 1259415; in the data active means activity change below about -60%; inconclusive means no clear call, values can overlap the other calls; inactive means above about -39%
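Human foreskin fibroblasts infected with luciferase-reporter HCMV at MOI 1 PFU/cell, compounds at two doses. Luciferase measured 72 h post infection; normalized to buffer-only basal and Salinomycin (10uM) controls.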
Starred values were filed as active, the others as inactive; i = inactive; ? = inconclusive; / = no result given; ! = a repeat was not active; [ ] = another dose, or the depositor's remark. In the library only some 6.5% were active in any assay of this set; here they are far more common. On the % scale 0 is the no-effect control and ±100 the full control effect.

SMILES	FMDV inh	Marburg entry inh	Lassa entry inh	VACV Venus inh	Vaccinia mCherry	HCMV antiviral
COc1ccc(/C=C/c2nccc3c2[nH]c2ccccc23)cc1	/	/	/	-9%	17%	/
Cc1cccc(NC(=O)N2CCC3(CC2)Oc2ccccc2C(=O)N3Cc2ccccc2F)c1C	-8%	-9%[46.1 µM]	/	-15%	-14%	-35
COc1ccc2oc(C)c(C(=O)c3ccccc3)c2c1	-10%	0%[46.1 µM]	8%	-1%	2%	6
COc1ccc(/C=C/c2nc3ccccc3c(=O)o2)cc1	0%	?	?	-18%	i	-95*
Cc1ccc(NC(=S)/N=C(\N)Nc2nc(C)c3cc(C)ccc3n2)c(C)c1	-19%	?	15%	?	i	-86*
O=C(c1cc(COc2cccc3cnccc23)on1)N1CCCC(CCCO)C1 (configuration not stated)	32µM*	/	/	/	/	-86*
COc1cc(OC)c2c(-c3cccc(-c4ccc(C(C)=O)cc4)c3)cc(=O)oc2c1	-2%	/	/	-7%	-33%	/
CCOc1cc(S(=O)(=O)NCCc2c(C)[nH]c3ccc(C)cc23)ccc1F	19%	/	?	-11%	-7%	6
Cc1ccc(NC(=O)Cc2ccccc2F)cc1S(=O)(=O)N1CCCCCC1	-11%	/	/	/	/	-78*
Cc1ccc(-n2c(-c3ccccc3)c[n+]3c2CCC3)cc1	?	?	?	5%	-14%	-95*
C[C@@H]1COc2cccc(NC3CC3)c2S(=O)(=O)N1	/	/	/	/	/	0
O=C(CN1c2ccccc2S(=O)(=O)c2ccccc21)Nc1ccccc1F	0%	2%[46.1 µM]	-14%[46.1 µM]	-19%	-20%	-63*
CC(=O)NNC(=O)CN1C(=O)/C(=C/c2ccccc2)SC1=S	-9%	/	/	/	/	?
CCCCNC(=O)C1(C)CCC(=O)N1CCOC (configuration not stated)	-1%	/	/	-8%	10%	2
CCOc1ccc(NC(=O)CC2C(=O)N(C)C(=S)N2CCCc2ccccc2)cc1 (configuration not stated)	-15%	?	?	-9%	i	-26
Cc1ccc(S(=O)(=O)N2CCC([C@H](C#N)c3ccccc3)CC2)cc1	/	/	/	/	/	-12
CCCCCOc1ccc2oc(=O)c3c(c2c1)CCCN3C(=O)CN1CCCC(C(=O)OCC)C1 (configuration not stated)	?	?	9.2µM*	?	?	-10
O=C(C[n+]1ccccc1)c1ccc(O)c(O)c1	/	/	/	-7%	?	/
CCCn1c(=N)n(CC(=O)c2ccc(OCC(=O)OC)cc2)c2ccccc21	-20%	/	/	/	/	-96*
Cc1ccc(S(=O)(=O)N2CCCc3cc(NS(=O)(=O)c4ccc(F)c(C)c4)ccc32)cc1	-40%	/	-27%[46.1 µM]	?	?	-60*
COc1ccc(NC(=O)CN(C2CCCCC2)S(C)(=O)=O)cc1Cl	-26%	-18%	-5%	/	/	-73*
Cc1ccc(N(CC(=O)Nc2ccc(Br)cc2)S(=O)(=O)c2cccs2)cc1	5%	4%[46.1 µM]	3%[46.1 µM]	9%	-4%	-19
COc1cc(-c2cc(C)c3cccc(OC)c3n2)cc2c1OCCN(C(=O)CCn1ccc(C)n1)C2	-21%	/	/	-9%	-29%	/
COCC(C)N1C(=O)Cc2c1nc(N)c1c(N)nc(N3CCN(c4ccccc4F)CC3)c(C#N)c21 (configuration not stated)	32µM*	16µM*	?	-2%	?	?
O=c1[nH]c(Cl)nc2c1ncn2C1OC(CO)C(O)C1O (configuration not stated)	9%	/	/	4%	-2%	/
SMILES	FMDV inh	Marburg entry inh	Lassa entry inh	VACV Venus inh	Vaccinia mCherry	HCMV antiviral
O=C(O)CCCCCn1c(O)c(C=C2N=c3ccccc3=N2)sc1=S	-6%	?	0%	-20%	-18%	-80*
COc1ccc2[nH]cc(CCNC(=O)Cc3c(F)cccc3Cl)c2c1	-14%	-2%	-15%	-12%	-5%	-16
N#Cc1cccc(NC(=S)Nc2ccccc2)c1	10%	?	3%	-7%	-19%	-68*
CCn1c2c(c(=O)n3ncc(C(=O)Nc4ccc(F)cc4Cl)c13)CN(Cc1ccc(OC)cc1)CC2	-7%	/	-21%[46.1 µM]	-10%	-14%[7.34 µM]	-20
O=C(CSc1nc(-c2cccs2)cc(C(F)(F)F)n1)NCc1ccco1	/	-3%	-21%	-19%	-24%	-75*
COc1cc(C(=O)N/N=C/c2ccc(OC(=O)c3cccc(C)c3)cc2)ccc1O	35µM*	-8%	-7%	-11%	-14%	11
O=C1NCN(c2ccccc2)C12CCN(CCCC(c1ccc(F)cc1)c1ccc(F)cc1)CC2	?	2.1µM*	10µM*	-12%	-26%	58
C=C1C(=O)[C@]23C[C@H]1CC[C@H]2[C@]1(C)[C@@H](O)CC[C@@](C)(C(=O)O)[C@H]1C[C@@H]3O	40µM*	/	/	-29%	?	-6
Cc1ccc(CNCc2cn[nH]c2-c2ccc(C)cc2)cc1	/	/	/	-19%	?	/
CCNc1nc(NCC)n2c(SCC(=O)Nc3cccc(Cl)c3)nnc2n1	-21%	-10%	?	?	?	/
N#Cc1ccc(NC(=O)CCc2ccc(S(=O)(=O)N3CCOCC3)cc2)cc1	28µM*	-3%	-15%	/	/	0
O=C(Oc1ccccc1N1C(=O)C2CCCCC2C1=O)c1ccc(Cl)cc1 (configuration not stated)	7%	-20%	22%	/	/	-108*
C[n+]1c(-c2ccccc2)c2cc(N)ccc2c2ccc(N)cc21	?	/	/	126%	?	-100*
C[C@@H]1CCCCO[C@H](CN(C)S(=O)(=O)c2cn(C)cn2)[C@@H](C)CN([C@H](C)CO)C(=O)c2cc(NC(=O)CCCN(C)C)ccc2O1	/	/	/	/	/	-12
COc1ccc(CCNc2nc(-c3sc(C)nc3C)cs2)cc1OC	25µM*	?	?	/	/	-29
Cc1ccc(NC(=O)N(C2=NCC(C)S2)c2ccccc2)cc1 (configuration not stated)	46%	?	3%	/	/	-24
O=C(CCc1cn(Cc2ccccc2F)c2ccccc12)NCc1ccc(Cl)cc1	10µM*	/	-2%[46.1 µM]	-11%	-12%	-27
CC(C)C(=O)Nc1nc(-c2ccc([N+](=O)[O-])cc2)cs1	-21%	/	/	/	/	?
COc1cccc(Nc2nc(-c3sc(NC(=O)CC(C)C)nc3C)cs2)c1	-24%	/	/	?	?	24
CC(C)n1cc(-c2nc(C(=O)NN)cs2)c(=O)n(Cc2ccccc2)c1=O	-15%	4%	-4%	-14%	-23%	-68*
CC(=Nc1ccccc1)C1=C(O)C(Cc2ccc(O)cc2)NC1=O (configuration not stated)	-14%	-24%	?	?	-15%	-69*
CN(CCO)c1cc(Sc2nc3ccccc3s2)c2nonc2c1[N+](=O)[O-]	22µM*	?	?	/	/	-104*

Compound activity from PubChem BioAssay.
